# Measurements: PubChem BioAssay AID485314 (National Center for Advancing Translational Sciences (NCATS), 2010)
# Screen size: about 340,000 compounds; about 4,500 (1.3%) were called active. Another 5% or so got no clear call; they are omitted. What follows is part of a selection rich in actives, with near analogues and random picks from the rest. Values without a mark were called inactive. The call rests on the fitted dose curve; in most records, active means well fitted inhibition curve with a large enough effect; inconclusive means small, poorly fitted or top-dose-only effect, or another doubt; inactive means no such curve, though single readings can be large or run the other way.
# Biological target: DNA polymerase beta (Homo sapiens) (UniProt P06746)
# Test: qHTS Assay for Inhibitors of DNA Polymerase Beta
# Details: Pol beta primer extension/strand displacement, fluorescence kinetic; series mostly up to 114 µM; activity change, negative = inhibition: at the top concentration
# How it was run: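 Values derive from four-parameter Hill fits of normalized kinetic data: reads at 0 and 10 min following addition of 50 nM substrate to 10 nM Pol beta preincubated 15 min with compound.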
# On the % scale 0 is the no-effect control and ±100 the full control effect; potency means the concentration at half of the fitted maximal effect.
SMILES,"activity change, negative = inhibition [%]",Potency
Cc1ccc(CNC(=O)CCc2c(C)nn(-c3ccc(N4CCCC4)nn3)c2C)cc1,2.86,
COc1ccc(NC(=O)CSc2nc(N)c(-c3ccccc3)c(=O)[nH]2)cc1,17.3,
Cc1nc2c(c(=O)n1Cc1ccco1)c1nc3ccccc3nc1n2Cc1ccccc1,,20 µM (active)
CSC1=N/C(=C\C=C\c2cccs2)C(=O)S1,,20 µM (active)
N#Cc1ccccc1CN1C(=O)S/C(=C/c2cccn2-c2cccc(C(=O)O)c2)C1=O,,11.2 µM (active)
CCc1nn(CC(=O)N2CCN(CC)CC2)c(=O)c2cccn12,1.16,
Cc1cc(C(=O)OCC(=O)N2c3ccccc3NC(=O)C2(C)C)c(C)n1-c1ccccc1,-0.675,
COc1ccc(C2CC(c3ccccc3)=NN2C(=O)COC(=O)COc2ccccc2)cc1 (configuration not stated),-1.43,
O=c1c2ccccc2c(-c2ccc(Br)cc2)nn1Cc1ccccc1,1.64,
O=C(CC1CCCCC1)NCc1ccco1,-12.9,
COc1ccccc1N1CCN(S(=O)(=O)CCNC(=O)COc2ccc(F)cc2)CC1,13.5,
Nc1[nH]c(=S)nc2nc(-c3ccccc3)c(-c3ccccc3)nc12,,22.4 µM (active)
Nc1c(Cl)cc(S(N)(=O)=O)cc1S(N)(=O)=O,,25.1 µM (active)
COc1cc(C(=O)NCCS(=O)(=O)N2CCN(c3ccccc3)CC2)cc(OC)c1OC,-21,
COc1c(O)cc2oc(-c3ccc(O)c(O)c3)cc(=O)c2c1O,,6.31 µM (active)
CCC(CC)c1nnc(NC(=O)/C=C/c2ccco2)s1,-1.2,
Cc1nc2c(-c3ccc(F)cc3)c(C)nn2c(C)c1CCC(=O)NCc1ccco1,36,
Cc1ccc(C)c2sc(NC(=O)c3ccc(S(=O)(=O)N4CCCC4)cc3)nc12,-5.4,
O=C(COc1ccc(Cl)cc1)Nc1ccccc1CO,11.2,
COc1ccccc1CN1CCC(CNC(=O)c2cnn(-c3cccc(Cl)c3)c2C2CCN(C(=O)OC(C)(C)C)CC2)CC1,-17.3,
O=C(CSc1ccc(-c2ccco2)nn1)NCc1ccc2c(c1)OCO2,,15.8 µM (active)
Cc1c(C)c2ccc(OCC(=O)N3CCC(C(=O)O)CC3)c(C)c2oc1=O,6.9,
Cc1ccc(-c2cnc(NCc3ccc(C(C)C)cc3)n2C)cc1,4,
O=C1N/C(=C/c2cccn2-c2ccccc2)C(=O)N1c1cccc(Cl)c1,16.2,
COc1cccc(OCc2cc(/C=N/NC(=O)c3nc(Cl)c(Cl)c(N)c3Cl)ccc2OC)c1,6.43,
COc1ccc(CNC(=O)c2nnn(CC(=O)Nc3cc(C)cc(C)c3)c2N)cc1,,10 µM (active)

SMILES,"activity change, negative = inhibition [%]",Potency
COc1ccc(-c2nc3ccc(C(=O)NCc4ccc(C)cc4)cc3nc2-c2ccc(OC)cc2)cc1,-29.7,
CCOc1ccc(Nc2ncnc3scc(-c4ccc(OC)cc4)c23)cc1,3.28,
CCc1nnc(NC(=O)/C=C/c2ccc(C)o2)s1,-10.9,
Cc1ccc(-n2ncc3c(=O)n(-c4ccc(C)c(C)c4)c(-c4ccco4)nc32)cc1,-0.115,
Oc1c(C(c2ccc(F)cc2)N2CCN(Cc3ccccc3)CC2)sc2nc(-c3ccco3)nn12 (configuration not stated),-1.89,
COc1ccc(-c2cccc(NS(=O)(=O)c3cc(C)c(OC)c(C)c3C)c2)nn1,10.4,
CCc1ccccc1N(C)C(=O)C1CCCN(c2ncnc3onc(-c4ccc(F)cc4)c23)C1 (configuration not stated),-20.2,
Cc1ccc(C)n1C(Cc1ccccc1)C(=O)O (configuration not stated),,10 µM (active)
Cc1cc(C)c(-c2n[nH]c3c2C(c2ccccc2F)N(CCO)C3=O)c(O)c1 (configuration not stated),-23.3,
COc1cc(-c2noc(-c3ccc(N4CCCC4)c([N+](=O)[O-])c3)n2)cc(OC)c1OC,-15.3,
Cc1ccc(Nc2cc(=O)n(C3CCCCC3)c(=O)[nH]2)cc1C,,56.2 µM (active)
CC1(C)N=C(SCc2ccccc2Cl)c2ccccc2N1,22.9,
Cc1ccc(Nc2c(-c3ccc(N(C)C)cc3)nc3nc[nH]n23)cc1,5.92,
O=C(NCc1ccccc1Cl)c1cccn1-c1nnc(N2CCCCC2)s1,-19.8,
Cc1ccccc1Nc1nn2c(=O)c3ccc(C(=O)NCCc4ccc(Cl)cc4)cc3nc2s1,-0.38,
O=C(CSC(=S)N1CCOCC1)c1ccccc1,2.75,
Oc1c(Cl)cc(Cl)c(Cl)c1Cc1c(O)c(Cl)cc(Cl)c1Cl,,28.2 µM (active)
O=C(Cc1ccc(S(=O)(=O)N2CCCC2)s1)NC1CCCCCC1,,31.6 µM (active)
CC(C)C(=O)Nc1nc2c(s1)CC(C(C)(C)C)CC2 (configuration not stated),-15.1,
COc1cc(OC)cc(C(=O)OCC(=O)Nc2ccc(F)cc2F)c1,-0.999,
CCOC(=O)c1ccc(NC(=O)Cn2c(=O)cc(C)c3c(C)nn(-c4cccc(F)c4)c32)cc1,9.23,
CN(C)CCCn1c(-c2ccc(Cl)cc2)csc1=Nc1ccccc1,-17.6,
COC(=O)CCCC1=CC2=CC(=O)C(C)(OC(=O)c3cccs3)C(=O)C2=CN1CC(C)C (configuration not stated),23.9,
CCOCCCNC(=O)c1cn(CC)c2ccc(S(=O)(=O)N3CCc4ccccc4C3)cc2c1=O,12,
COc1ccc2oc(C(=O)NCC(Cc3ccccc3)N(C)C)c(C)c2c1 (configuration not stated),22.1,
Cc1ccc(-c2nnc(SCC(=O)NCc3ccccc3)nc2-c2ccc(C)cc2)cc1,-19.3,

SMILES,"activity change, negative = inhibition [%]",Potency
CC(C)Oc1ccc(/C=C(\NC(=O)/C=C/c2ccco2)C(=O)NCCc2nc3ccccc3[nH]2)cc1,-0.381,
O=S(=O)(c1ccc2nc(NCc3ccccc3Cl)ccc2c1)N1CCCCC1,6.35,
Cc1nnc(C)n1-c1ccc(C(=O)Nc2cccc(Br)c2)cc1,1.29,
COc1cccc(CNS(=O)(=O)c2ccc3c(c2)CC(C)N3C(C)=O)c1 (configuration not stated),10.6,
CC(C)CNC(=O)COC(=O)/C=C/c1ccccc1[N+](=O)[O-],24.6,
COc1ccc(/C=C2\SC(=S)N(CC(=O)NNC(=O)c3ccncc3)C2=O)cc1,29.9,
COc1cccc(C(=O)Nc2ccc(-c3cc(C(F)(F)F)nn3-c3ccccc3)cc2)c1,10.5,
O=C(CCCN1C(=O)/C(=C/c2cccs2)SC1=S)Nc1ccc(O)cc1,9.43,
Cc1ccc(-c2csc(NC(=O)Cn3[nH]c(=O)c4ccccc4c3=O)n2)cc1,-17.4,
O=C(NC1CCCCC1)C1CCCN(S(=O)(=O)c2cccs2)C1 (configuration not stated),0.533,
COc1ccc(Cn2ccnc2SCC(=O)Nc2ccc3c(c2)OCO3)cc1,0.783,
CC(=O)OC1=C(C(C)=O)N(Cc2ccccc2)S(=O)(=O)c2ccccc21,18.8,
CCOC(=O)c1c(NC(=O)/C=C/c2ccco2)sc(C)c1C,26.6,
COc1ccc(-c2cc(C(=O)NCc3cc(OC)c(OC)c(OC)c3)[nH]n2)cc1,26.1,
Cc1ccc(-c2cc(C(=O)NN)n[nH]2)o1,-2.94,
Cc1ccc(NC(=O)C(=O)NCc2ccco2)c(C)c1,28.8,
COCCCn1c(SCC(=O)NC2CCCC2)nnc1-c1ccccc1,56.4,
C/C(=N\NS(=O)(=O)c1ccc(Br)cc1)c1cccs1,19.8,
Cc1ccc(-c2nn(CCC(=O)Nc3ccc(OC(F)(F)F)cc3)c(=O)c3ccccc23)cc1,21.3,
COc1ccc(-c2cc(=O)c3c(O)cc(O[C@@H]4O[C@H](CO[C@@H]5O[C@@H](C)[C@H](O)[C@@H](O)[C@H]5O)[C@@H](O)[C@H](O)[C@H]4O)cc3o2)cc1O,,25.1 µM (active)
CCN(C(=O)CSc1nnc(C)n2c1cc1occc12)c1ccccc1,-23.3,
O=C(COC(=O)c1ccc(F)cc1F)Nc1ncccn1,,35.5 µM (active)
Cn1c(SCC(=O)N/N=C/c2ccc(O)c(O)c2)nc2ccccc21,,inactive
Cc1cc(C)c(/C=C/c2onc(C)c2S(=O)(=O)N2CCC(C(=O)Nc3ccc(Cl)cc3C)CC2)c(C)c1,0.277,
Cc1ccc(/C=C(\C#N)C(=O)Nc2cccc3ncccc23)o1,,3.16 µM (active)
Cc1cccc(Cn2c(CN3CCC(C(=O)NCc4ccccc4Cl)CC3)cc3ccccc32)c1,-1.55,

SMILES,"activity change, negative = inhibition [%]",Potency
Cc1ccc2cc(CN(c3ccc(C)c(C)c3)S(C)(=O)=O)c(=O)[nH]c2c1,-21.3,
COc1ccc(CNC(=O)CSCc2nc(-c3ccccc3F)oc2C)cc1,0.319,
O=C(CSc1nccn1-c1ccc(F)cc1)Nc1cccc2ccccc12,18.6,
Cc1coc2c(O)cc3c(c12)OC1(N2CCCCC2)C(=O)NCCCC31 (configuration not stated),,50.1 µM (active)
CCOC(=O)c1cc(Sc2ccccc2N)cc(C(=O)OCC)n1,,25.1 µM (active)
CN(c1ccccc1)S(=O)(=O)c1ccc(Cl)c(C(=O)OCC(=O)NCc2ccco2)c1,-98.4,
CCOC(=O)c1c(NC(=O)c2ccc(S(=O)(=O)N(CC)CC)cc2)sc2c1CCCCC2,-0.222,
COc1cccc(NC(=O)C(=O)NCC(c2ccc3c(c2)OCO3)N2CCN(C)CC2)c1 (configuration not stated),-9.86,
COc1ccc(N(Cc2cc3cc(OC)ccc3[nH]c2=O)S(C)(=O)=O)cc1,,4.47 µM (active)
CCOc1ccc(NC(=O)c2ncoc2-c2ccco2)cc1,-4.76,
COc1ccc(-c2c(C)c3ccc(O)c(CN4CCN(C)CC4)c3oc2=O)cc1OC,27.4,
COc1cc(OC)cc(C(=O)Nc2c(C(=O)Nc3ccc(F)cc3)oc3ccccc23)c1,-2.89,
COc1ccccc1OCCOc1ccc(/C=C2\C(=N)N3N=C(C)SC3=NC2=O)cc1,-15.8,
Cc1ccc2cccc(NC(=O)C(C)Oc3ccc(C)c(C)c3)c2n1 (configuration not stated),14.5,
COc1cc(CNCCSc2nnnn2C)ccc1OCc1ccc(Cl)cc1Cl,-25.4,
O=C1/C(=C\c2ccccc2Cl)SC(=S)N1CCC(=O)N1CCCc2ccccc21,5.83,
O=c1[nH]c2ccccc2n2c(-c3ccccc3)nnc12,,39.8 µM (active)
CCOc1ccc(S(=O)(=O)Nc2ccc3oc4c(c3c2)CC(C)CC4)cc1 (configuration not stated),-14.6,
CCN1CCN(CCCNC(=O)c2ccc3c(c2)sc2nc(-c4ccc(OC)cc4)cn23)CC1,0.356,
C/C=C\C=C\C(=O)N1CC2(CC(c3cccc(NC(=O)/C(C)=C\C)c3)=NO2)C[C@H]1C(N)=O (some centres not stated),9.09,
COCCNC(=O)c1ccc2c(c1)N(Cc1cccc(Cl)c1)C(=O)c1ccccc1S2(=O)=O,-11.6,
Cc1cccc(C(=O)OCC(=O)Nc2ccc(F)cc2)c1,-11.2,
COc1ccc(N2CCN(c3nc(-c4ccccc4F)nc4ccccc34)CC2)cc1,-10.7,
Cn1c2ccccc2c(=O)c2c(=O)n(Cc3ccco3)c(COc3ccccc3)nc21,-7.71,
